Consider 40 targets from the supplement of paper PMC11001985.

Unmarked numbers belong to inactive results.

Chain of UniProt P05783 (P05783 whole entry): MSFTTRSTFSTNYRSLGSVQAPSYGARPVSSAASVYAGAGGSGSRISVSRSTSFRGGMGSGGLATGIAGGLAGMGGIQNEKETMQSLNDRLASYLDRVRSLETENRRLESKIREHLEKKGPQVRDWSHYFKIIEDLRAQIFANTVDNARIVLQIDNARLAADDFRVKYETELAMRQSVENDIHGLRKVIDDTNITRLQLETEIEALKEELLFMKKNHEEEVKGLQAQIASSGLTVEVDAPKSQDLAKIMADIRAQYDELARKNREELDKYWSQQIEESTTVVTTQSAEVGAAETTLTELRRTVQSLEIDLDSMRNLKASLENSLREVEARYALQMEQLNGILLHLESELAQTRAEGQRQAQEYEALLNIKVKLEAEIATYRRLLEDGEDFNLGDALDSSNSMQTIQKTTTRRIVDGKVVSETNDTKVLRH
Chain of UniProt P05556 (P05556 whole entry): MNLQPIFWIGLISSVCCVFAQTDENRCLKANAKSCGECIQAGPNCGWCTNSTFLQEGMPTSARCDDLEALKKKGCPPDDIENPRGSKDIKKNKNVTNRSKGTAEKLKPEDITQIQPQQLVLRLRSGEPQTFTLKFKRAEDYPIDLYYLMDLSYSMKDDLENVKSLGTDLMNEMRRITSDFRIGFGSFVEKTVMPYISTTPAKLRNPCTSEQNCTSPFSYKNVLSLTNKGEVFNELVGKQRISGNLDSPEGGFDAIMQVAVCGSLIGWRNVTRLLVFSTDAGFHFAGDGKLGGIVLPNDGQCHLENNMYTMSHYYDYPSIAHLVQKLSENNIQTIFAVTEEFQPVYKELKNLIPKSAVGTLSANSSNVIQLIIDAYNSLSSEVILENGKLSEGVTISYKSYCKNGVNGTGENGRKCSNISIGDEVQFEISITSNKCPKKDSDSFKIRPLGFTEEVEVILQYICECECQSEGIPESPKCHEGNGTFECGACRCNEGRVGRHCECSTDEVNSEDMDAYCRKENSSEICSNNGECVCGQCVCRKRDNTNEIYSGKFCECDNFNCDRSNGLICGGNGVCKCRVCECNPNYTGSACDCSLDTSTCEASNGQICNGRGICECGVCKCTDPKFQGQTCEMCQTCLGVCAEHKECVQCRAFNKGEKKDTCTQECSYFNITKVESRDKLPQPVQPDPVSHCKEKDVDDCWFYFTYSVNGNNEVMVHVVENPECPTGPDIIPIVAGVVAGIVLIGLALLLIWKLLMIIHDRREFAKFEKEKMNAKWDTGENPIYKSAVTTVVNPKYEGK
Chain of UniProt Q16363 (Q16363 whole entry): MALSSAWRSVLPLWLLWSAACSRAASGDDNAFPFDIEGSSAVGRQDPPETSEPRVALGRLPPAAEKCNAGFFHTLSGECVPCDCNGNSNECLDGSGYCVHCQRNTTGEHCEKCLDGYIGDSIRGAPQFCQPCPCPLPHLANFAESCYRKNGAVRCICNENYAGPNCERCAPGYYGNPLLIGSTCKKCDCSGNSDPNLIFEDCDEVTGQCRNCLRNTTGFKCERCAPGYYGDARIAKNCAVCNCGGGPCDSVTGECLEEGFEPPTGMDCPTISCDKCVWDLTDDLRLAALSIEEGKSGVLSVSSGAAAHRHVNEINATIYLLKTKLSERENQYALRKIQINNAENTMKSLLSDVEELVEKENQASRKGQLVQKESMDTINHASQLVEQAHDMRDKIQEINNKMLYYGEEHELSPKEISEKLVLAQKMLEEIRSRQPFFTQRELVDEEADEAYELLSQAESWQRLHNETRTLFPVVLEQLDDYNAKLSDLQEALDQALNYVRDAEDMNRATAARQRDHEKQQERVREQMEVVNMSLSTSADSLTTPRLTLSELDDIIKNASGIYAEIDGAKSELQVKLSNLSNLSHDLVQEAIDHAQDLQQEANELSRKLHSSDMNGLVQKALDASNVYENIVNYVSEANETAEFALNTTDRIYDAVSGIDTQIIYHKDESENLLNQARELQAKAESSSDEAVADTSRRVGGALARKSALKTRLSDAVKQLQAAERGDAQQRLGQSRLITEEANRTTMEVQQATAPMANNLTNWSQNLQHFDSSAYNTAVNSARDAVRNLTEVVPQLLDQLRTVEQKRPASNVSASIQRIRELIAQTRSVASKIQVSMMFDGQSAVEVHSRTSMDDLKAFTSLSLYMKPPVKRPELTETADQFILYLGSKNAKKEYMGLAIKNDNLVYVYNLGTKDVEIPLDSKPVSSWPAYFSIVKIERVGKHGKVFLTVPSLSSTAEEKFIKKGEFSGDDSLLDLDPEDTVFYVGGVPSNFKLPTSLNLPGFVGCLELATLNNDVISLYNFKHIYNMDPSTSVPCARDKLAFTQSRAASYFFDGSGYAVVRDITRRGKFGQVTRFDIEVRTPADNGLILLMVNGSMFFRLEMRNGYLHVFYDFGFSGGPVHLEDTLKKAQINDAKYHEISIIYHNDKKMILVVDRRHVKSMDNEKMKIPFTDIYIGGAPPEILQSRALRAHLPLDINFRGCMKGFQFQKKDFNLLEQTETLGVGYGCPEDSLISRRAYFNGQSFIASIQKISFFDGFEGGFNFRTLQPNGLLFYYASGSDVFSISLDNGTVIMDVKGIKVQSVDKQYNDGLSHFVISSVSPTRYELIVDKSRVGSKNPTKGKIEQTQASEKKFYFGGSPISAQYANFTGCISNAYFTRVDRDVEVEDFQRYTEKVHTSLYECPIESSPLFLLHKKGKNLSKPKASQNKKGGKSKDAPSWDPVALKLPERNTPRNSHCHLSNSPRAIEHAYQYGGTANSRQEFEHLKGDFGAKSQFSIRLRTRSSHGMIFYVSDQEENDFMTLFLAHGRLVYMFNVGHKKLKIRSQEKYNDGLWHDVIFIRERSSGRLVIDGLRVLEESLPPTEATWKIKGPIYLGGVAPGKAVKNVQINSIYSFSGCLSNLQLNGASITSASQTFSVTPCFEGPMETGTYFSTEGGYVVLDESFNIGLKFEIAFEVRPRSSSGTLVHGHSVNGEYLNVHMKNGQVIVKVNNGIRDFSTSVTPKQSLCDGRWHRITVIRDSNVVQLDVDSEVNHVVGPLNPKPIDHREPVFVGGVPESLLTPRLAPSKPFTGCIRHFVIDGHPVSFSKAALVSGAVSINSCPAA
Chain of UniProt O00264 (O00264 whole entry): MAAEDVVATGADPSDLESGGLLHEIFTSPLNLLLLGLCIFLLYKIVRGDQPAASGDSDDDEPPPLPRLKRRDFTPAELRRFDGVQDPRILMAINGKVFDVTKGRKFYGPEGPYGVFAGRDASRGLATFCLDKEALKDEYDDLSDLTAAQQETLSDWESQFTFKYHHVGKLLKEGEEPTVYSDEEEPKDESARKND
Chain of UniProt Q08380 (Q08380 whole entry): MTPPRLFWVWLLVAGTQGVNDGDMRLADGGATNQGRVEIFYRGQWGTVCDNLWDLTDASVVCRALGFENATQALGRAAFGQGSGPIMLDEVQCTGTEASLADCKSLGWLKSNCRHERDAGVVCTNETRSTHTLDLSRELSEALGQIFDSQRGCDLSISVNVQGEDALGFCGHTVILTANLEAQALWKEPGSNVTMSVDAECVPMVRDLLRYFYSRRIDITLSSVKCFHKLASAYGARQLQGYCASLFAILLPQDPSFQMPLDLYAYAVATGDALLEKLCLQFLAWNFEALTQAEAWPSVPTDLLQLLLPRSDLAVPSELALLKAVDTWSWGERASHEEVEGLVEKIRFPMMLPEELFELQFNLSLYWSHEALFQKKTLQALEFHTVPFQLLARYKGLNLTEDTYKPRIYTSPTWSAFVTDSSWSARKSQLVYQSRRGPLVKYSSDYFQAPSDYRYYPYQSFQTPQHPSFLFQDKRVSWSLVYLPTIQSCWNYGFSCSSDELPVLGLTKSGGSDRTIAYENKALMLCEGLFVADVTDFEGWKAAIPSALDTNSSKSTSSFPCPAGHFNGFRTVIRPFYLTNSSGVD
Chain of UniProt P49368 (P49368 whole entry): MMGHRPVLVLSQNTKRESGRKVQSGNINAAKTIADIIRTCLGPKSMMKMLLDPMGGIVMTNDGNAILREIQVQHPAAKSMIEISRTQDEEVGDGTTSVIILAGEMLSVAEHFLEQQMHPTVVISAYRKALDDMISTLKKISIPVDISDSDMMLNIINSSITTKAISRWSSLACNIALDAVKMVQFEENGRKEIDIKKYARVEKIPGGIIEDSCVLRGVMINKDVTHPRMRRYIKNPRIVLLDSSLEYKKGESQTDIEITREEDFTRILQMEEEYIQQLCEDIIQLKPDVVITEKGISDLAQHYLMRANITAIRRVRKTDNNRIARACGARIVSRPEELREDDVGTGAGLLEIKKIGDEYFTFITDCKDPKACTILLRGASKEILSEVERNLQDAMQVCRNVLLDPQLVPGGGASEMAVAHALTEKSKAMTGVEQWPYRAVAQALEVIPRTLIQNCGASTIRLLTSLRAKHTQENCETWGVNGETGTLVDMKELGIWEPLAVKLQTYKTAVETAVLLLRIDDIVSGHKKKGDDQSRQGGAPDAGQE
Chain of UniProt O96005 (O96005 whole entry): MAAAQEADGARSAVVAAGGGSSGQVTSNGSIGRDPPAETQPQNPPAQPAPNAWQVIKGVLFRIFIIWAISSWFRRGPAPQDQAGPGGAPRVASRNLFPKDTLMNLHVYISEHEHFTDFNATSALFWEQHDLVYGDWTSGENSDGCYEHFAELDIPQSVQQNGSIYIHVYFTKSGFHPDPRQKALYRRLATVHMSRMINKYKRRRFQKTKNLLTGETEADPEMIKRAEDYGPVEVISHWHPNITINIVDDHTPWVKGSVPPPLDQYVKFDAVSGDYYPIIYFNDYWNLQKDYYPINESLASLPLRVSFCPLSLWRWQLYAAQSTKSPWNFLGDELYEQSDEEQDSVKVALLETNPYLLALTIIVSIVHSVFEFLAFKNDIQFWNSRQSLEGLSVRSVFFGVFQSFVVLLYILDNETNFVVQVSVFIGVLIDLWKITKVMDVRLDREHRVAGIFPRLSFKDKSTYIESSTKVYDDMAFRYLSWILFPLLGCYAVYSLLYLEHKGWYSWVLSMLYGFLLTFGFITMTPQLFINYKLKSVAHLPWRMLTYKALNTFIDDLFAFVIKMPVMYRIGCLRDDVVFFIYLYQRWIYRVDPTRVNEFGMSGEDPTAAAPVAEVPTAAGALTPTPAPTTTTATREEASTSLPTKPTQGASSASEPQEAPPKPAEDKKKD

Compound in the assay: C#CCNC(=O)CCSSCCC(=O)NCCc1ccc(C=O)c(C=O)c1
The assay can be described thus: lysine labeling ratio R10:1 (500 µM / 50 µM probe), SILAC-ABPP in living cells; higher = lower intrinsic lysine reactivity toward the probe, active = 2 or less. The following applies: HeLa; probe concentrations 500 vs 50 µM. The method, boiled down: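 SILAC light and heavy living HeLa cells in PBS at room temperature were labelled with 50 µM or 500 µM of an alkyne-tagged, disulfide-linked lysine probe, with forward and reverse label swaps. Mixed lysates were clicked to biotin-azide, trypsin-digested, captured on neutravidin, DTT-released, alkylated and analysed by LC-MS/MS on a TIMS-TOF Pro. R is the filtered median high-probe/low-probe MS1 peptide ratio per lysine, then the median across forward and reverse replicates. Ratios are capped at 20.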
Regarding “CSPG4 (lysine site: K465) (UniProt Q6UVK1)”, the “lysine labeling ratio R10:1” value was 1.56 (active). Regarding UniProt O95490 (lysine site: K494), the “lysine labeling ratio R10:1” value was 1.07 (active). Turning to “CHMP2A (lysine site: K64) (UniProt O43633)”, the “lysine labeling ratio R10:1” value is 5.72. As for “ENO1 (lysine site: K256) (UniProt P06733)”, the “lysine labeling ratio R10:1” value is 1.87 (active). In the case of “VCL (lysine site: K316) (UniProt P18206)” it was 1.77 (active); in that of UniProt Q12904 (lysine site: K35), 1.92 (active); in that of UniProt P18859 (lysine site: K46), 4.7.

Take “FLNA (lysine site: K2607) (UniProt P21333)”: the “lysine labeling ratio R10:1” value was 6.14. In the case of “LRP1 (lysine site: K3988) (UniProt Q07954)” it was 4.67. Turning to “ITGB1 (lysine site: K90) (UniProt P05556)”, the “lysine labeling ratio R10:1” value is 3.53. In the case of “FN1 (lysine site: K2027) (UniProt P02751)” it was 13; in that of “TFPI (lysine site: K102) (UniProt P10646)”, 7.9; in that of UniProt Q16363 (lysine site: K717), 0.58 (active).

As to UniProt O60462 (lysine site: K499), the “lysine labeling ratio R10:1” value was 1.47 (active). “ENAH (lysine site: K574) (UniProt Q8N8S7)”: the “lysine labeling ratio R10:1” value is 5.16.

With “MYH9 (lysine site: K1024) (UniProt P35579)”, the “lysine labeling ratio R10:1” value was 1.84 (active). In the case of UniProt P23352 (lysine site: K411) it was 2.12.

As to “SUB1 (lysine site: K97) (UniProt P53999)”, the “lysine labeling ratio R10:1” value is 6.03. In the case of “PVR (lysine site: K144) (UniProt P15151)” it was 4.25. In the case of “KRT18 (lysine site: K407) (UniProt P05783)” it was 8.64.

Take “C3 (lysine site: K1535) (UniProt P01024)”: the “lysine labeling ratio R10:1” value is 5.81.

Consider “LGALS3BP (lysine site: K427) (UniProt Q08380)”, for which the “lysine labeling ratio R10:1” value is 2.98. In the case of “ITGB1 (lysine site: K91) (UniProt P05556)” it was 1.53 (active); in that of “TFRC (lysine site: K693) (UniProt P02786)”, 5.63. In the case of “LAMB1 (lysine site: K1757) (UniProt P07942)” it was 5.94; in that of UniProt Q15149 (lysine site: K1975), 5.68. In the case of AK2 (lysine site: K28) (UniProt P54819) it was 10.2; in that of “CCT8 (lysine site: K400) (UniProt P50990)”, 4.01; in that of “KRT18 (lysine site: K167) (UniProt P05783)”, 10.7. On to “NUMA1 (lysine site: K573) (UniProt Q14980)”, for which the “lysine labeling ratio R10:1” value was 1.46 (active).

On to UniProt Q15149 (lysine site: K581), for which the “lysine labeling ratio R10:1” value was 3.7. In the case of UniProt P22413 (lysine site: K465) it was 1.52 (active). In the case of “HSPA8 (lysine site: K246) (UniProt P11142)” it was 1.78 (active); in that of “AHNAK (lysine site: K134) (UniProt Q09666)”, 1.99 (active). In the case of “CCT3 (lysine site: K78) (UniProt P49368)” it was 4.07. Take “PGRMC1 (lysine site: K102) (UniProt O00264)”: the “lysine labeling ratio R10:1” value is 5.04. In the case of “CLPTM1 (lysine site: K224) (UniProt O96005)” it was 1.69 (active); in that of “LMO7 (lysine site: K1456) (UniProt Q8WWI1)”, 1.37 (active).

For “SLC3A2 (lysine site: K255) (UniProt P08195)”, the “lysine labeling ratio R10:1” value was 1.64 (active). In the case of “THBS1 (lysine site: K306) (UniProt P07996)” it was 2.27.
